The values below come from PubChem BioAssay (EPA / NIEHS).

Each structure is given as a SMILES string. Active and inactive are the calls of the source. The calls were made as follows: active = hit-call score of the fitted dose curve at least 0.9, where 1 is the maximum; inactive = score below 0.9.

Common to all, as to conditions: mRNA level, 48 h; actives raise or lower the signal
Read-out in one experiment: HGF (gene 3082)
Kind of experiment: LTEA_HepaRG_HGF: Life Technologies and Expression Analysis (LTEA) Assay for Hepatocyte Growth Facto (HGF) using HepaRG (AID 2283505). A digest of the protocol:
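Read-out is HGF transcript level by qRT-PCR, normalized to three housekeeping genes, fitted bidirectionally against 0.5% DMSO vehicle. Human HepaRG cells received test chemicals for 48 h at up to 100 uM.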

Read-out in experiment [1]: Insulin Like Growth Factor 1 (IGF1), IGF1 (gene 3479)
The experiment can be described thus: LTEA_HepaRG_IGF1: Life Technologies and Expression Analysis (LTEA) Assay for Insulin Like Growth Factor 1 (IGF1) using HepaRG (AID 2283506). An outline of the steps: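 Cells are thawed, plated and cultured 48 h, then exposed in duplicate to chemical (highest 100 uM, half-log steps, 0.5% DMSO) for another 48 h. Total RNA is analysed by Fluidigm qRT-PCR for IGF1 expression relative to vehicle.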

Read-out in experiment [2]: Intercellular Adhesion Molecule 1 (ICAM1), ICAM1 (gene 3383)
The experiment can be described thus: LTEA_HepaRG_ICAM1: Life Technologies and Expression Analysis (LTEA) Assay for Intercellular Adhesion Molecule 1 (ICAM1) using HepaRG (AID 2283507). A digest of the protocol:
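Readout is qRT-PCR mRNA level, normalized to three housekeeping genes and fitted bidirectionally against 0.5% DMSO vehicle. Human HepaRG cultures received compound for 48 h, top concentration 100 uM with half-log dilutions.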

Read-out in experiment [3]: Interleukin 6 (IL6), IL6 (gene 3569)
The experiment can be described thus: LTEA_HepaRG_IL6: Life Technologies and Expression Analysis (LTEA) Assay for Interleukin 6 (IL6) using HepaRG (AID 2283509). An outline of the steps:
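Changes in IL6 mRNA, up or down relative to 0.5% DMSO controls, were derived from concentration-response curves in human HepaRG cells treated for 48 h at up to 100 uM, with ACTB, GAPDH and POLR2A as normalizers.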

Read-out in experiment [4]: Interleukin 6 Receptor (IL6R), IL6R (gene 3570)
Kind of experiment: LTEA_HepaRG_IL6R: Life Technologies and Expression Analysis (LTEA) Assay for Interleukin 6 Receptor (IL6R) using HepaRG (AID 2283510). A digest of the protocol: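 Cells were thawed, plated and cultured 48 h, then medium was changed to serum-free induction medium. Chemicals were added in duplicate (100 uM top, half-log steps, 0.5% DMSO) for 48 h. Lysates were analyzed by qRT-PCR for IL6R expression.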

Read-out in experiment [5]: Potassium channel subfamily K member 1 (KCNK1), KCNK1 (gene 3775)
Kind of experiment: LTEA_HepaRG_KCNK1: Life Technologies and Expression Analysis (LTEA) Assay for Potassium channel subfamily K member 1 (KCNK1) using HepaRG (AID 2283511). A digest of the protocol:
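Human HepaRG cultures receive test chemicals for 48 h in 0.5% DMSO, top concentration 100 uM with half-log dilutions. Induction or suppression of KCNK1 mRNA relative to DMSO is derived by bidirectional fitting of qRT-PCR data.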

Read-out in experiment [6]: Keratin 19 (KRT19), KRT19 (gene 3880)
The experiment can be described thus: LTEA_HepaRG_KRT19: Life Technologies and Expression Analysis (LTEA) Assay for Keratin 19 (KRT19) using HepaRG (AID 2283512). A digest of the protocol: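 KRT19 transcript levels, measured by Fluidigm qRT-PCR against three housekeeping genes, are fitted for gain or loss of signal relative to DMSO. Human HepaRG cells receive test chemicals (top 100 uM, half-log steps, 0.5% DMSO) for 48 hours.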

Read-out in experiment [7]: Lipase C (LIPC), LIPC (gene 3990)
The experiment can be described thus: LTEA_HepaRG_LIPC: Life Technologies and Expression Analysis (LTEA) Assay for Lipase C (LIPC) using HepaRG (AID 2283514). An outline of the steps:
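In this multiplexed gene-expression screen, human HepaRG cultures received test chemicals for 48 h across eight concentrations with 100 uM highest, in duplicate. Values reflect LIPC mRNA induction or suppression versus DMSO vehicle, from normalized qRT-PCR.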

Read-out in experiment [8]: Lipoprotein lipase (LPL), LPL (gene 4023)
Kind of experiment: LTEA_HepaRG_LPL: Life Technologies and Expression Analysis (LTEA) Assay for Lipoprotein lipase (LPL) using HepaRG (AID 2283515). An outline of the steps: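 Concentration-response testing used half-log steps from 100 uM in 0.5% DMSO on human HepaRG cells, 48 h, duplicate wells. Phenobarbital 1 mM served as induction control; LPL mRNA was normalized to ACTB, GAPDH, POLR2A.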

Read-out in experiment [9]: MicroRNA 122 (MIR122), gene 406906
Kind of experiment: LTEA_HepaRG_MIR122: Life Technologies and Expression Analysis (LTEA) Assay for MicroRNA 122 (MIR122) using HepaRG (AID 2283516). Also: the transcript read is the microRNA miR-122. An outline of the steps: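 Human liver HepaRG cultures receive test chemicals for 48 h at eight half-log concentrations from 100 uM. Expression is quantified by qRT-PCR with ACTB/GAPDH/POLR2A normalization and fitted bidirectionally against 0.5% DMSO.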

Read-out in experiment [10]: matrix metalloproteinase-10 (MMP10), MMP10 (gene 4319)
The experiment can be described thus: LTEA_HepaRG_MMP10: Life Technologies and Expression Analysis (LTEA) Assay for matrix metalloproteinase-10 (MMP10) using HepaRG (AID 2283517). A digest of the protocol:
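In differentiated HepaRG cultures kept in 0.5% DMSO, test chemicals act for 48 h over an eight-point range with a top dose of 100 uM. Expression is then quantified by TaqMan RT-PCR against ACTB, GAPDH and POLR2A.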

Read-out in the next experiment: MYC, MYC (gene 4609)
Kind of experiment: LTEA_HepaRG_MYC: Life Technologies and Expression Analysis (LTEA) Assay for MYC using HepaRG (AID 2283518). A digest of the protocol: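 HepaRG, ~100,000 cells/well, collagen I; 48 h plating; serum-free induction medium; 48 h dosing, duplicate, 100 uM top, half-log, 0.5% DMSO; total RNA → qRT-PCR MYC; gain/loss fit vs DMSO.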

Read-out in experiment [11]: matrix metalloproteinase-3 (MMP3), MMP3 (gene 4314)
Kind of experiment: LTEA_HepaRG_MMP3: Life Technologies and Expression Analysis (LTEA) Assay for matrix metalloproteinase-3 (MMP3) using HepaRG (AID 2283519). A digest of the protocol: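 Human liver HepaRG cultures received chemicals (top concentration 100 uM, 0.5% DMSO) for 48 h in duplicate. MMP3 mRNA induction or loss was then assessed via TaqMan qRT-PCR with housekeeping-gene normalisation.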

Read-out in experiment [12]: Paternally Expressed 10 (PEG10), PEG10 (gene 23089)
Kind of experiment: LTEA_HepaRG_PEG10: Life Technologies and Expression Analysis (LTEA) Assay for Paternally Expressed 10 (PEG10) using HepaRG (AID 2283520).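 As to AC50: PEG10 transcript by qRT-PCR normalised to ACTB GAPDH and POLR2A.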 A digest of the protocol: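 Human HepaRG cultures are dosed for 48 h across an eight-point half-log series starting at 100 uM, with 0.5% DMSO as vehicle and baseline. Gain or loss of PEG10 transcript is measured by qRT-PCR and fitted in both directions.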

Read-out in experiment [13]: Nuclear factor NF-kappa-B p105 subunit (Homo sapiens) (UniProt P19838)
The experiment can be described thus: LTEA_HepaRG_NFKB1: Life Technologies and Expression Analysis (LTEA) Assay for Nuclear Factor Kappa B Subunit 1 (NFKB1) using HepaRG (AID 2283521).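 Also: TaqMan qRT-PCR transcript normalised to ACTB GAPDH and POLR2A housekeeping genes.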 An outline of the steps:
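Differentiated human HepaRG cells were exposed for 48 h in serum-free induction medium to eight concentrations (top 100 uM, half-log steps, 0.5% DMSO), in duplicate. NFKB1 mRNA was measured by TaqMan qRT-PCR, normalized to ACTB/GAPDH/POLR2A, and fitted bidirectionally against DMSO.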

Read-out in experiment [14]: Protein phosphatase 2A (PPP2R4), PTPA (gene 5524)
Kind of experiment: LTEA_HepaRG_PPP2R4: Life Technologies and Expression Analysis (LTEA) Assay for Protein phosphatase 2A (PPP2R4) using HepaRG (AID 2283522). An outline of the steps:
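Cells were plated, cultured 48 h, switched to serum-free induction medium, then dosed for 48 h (8 points, max 100 uM, 0.5% DMSO). RNA was isolated and PPP2R4 expression measured by TaqMan qRT-PCR.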

Read-out in experiment [15]: Phosphatase and tensin (PTEN), PTEN (gene 5728)
Kind of experiment: LTEA_HepaRG_PTEN: Life Technologies and Expression Analysis (LTEA) Assay for Phosphatase and tensin (PTEN) using HepaRG (AID 2283523). A digest of the protocol:
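Expression of PTEN is quantified in the human liver line HepaRG following two days of dosing (top concentration 100 uM, half-log dilutions, 0.5% DMSO). Values derive from bidirectional curve fitting relative to DMSO controls.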

Read-out in experiment [16]: solute carrier (SLC22A1), SLC22A1 (gene 6580)
The experiment can be described thus: LTEA_HepaRG_SLC22A1: Life Technologies and Expression Analysis (LTEA) Assay for solute carrier (SLC22A1) using HepaRG (AID 2283524). A digest of the protocol: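 Transcript induction or suppression of SLC22A1 in human HepaRG cultures is scored after 48 h chemical treatment, with DMSO (0.5%) as baseline for bidirectional fitting. Concentrations span eight half-log points topping at 100 uM.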

Read-out in experiment [17]: JUN Transcription Factor, JUN (gene 3725)
The experiment can be described thus: LTEA_HepaRG_JUN: Life Technologies and Expression Analysis (LTEA) Assay for JUN Transcription Factor using HepaRG (AID 2283513). A digest of the protocol: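 Read-out is JUN transcript level by TaqMan qRT-PCR, normalized to ACTB, GAPDH and POLR2A, after 48 h chemical treatment of HepaRG cells. Concentration-response spanned eight half-log points up to 100 uM in 0.5% DMSO.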

Nuclear factor NF-kappa-B p105 subunit (Homo sapiens), sequence (P19838 whole entry, looked up): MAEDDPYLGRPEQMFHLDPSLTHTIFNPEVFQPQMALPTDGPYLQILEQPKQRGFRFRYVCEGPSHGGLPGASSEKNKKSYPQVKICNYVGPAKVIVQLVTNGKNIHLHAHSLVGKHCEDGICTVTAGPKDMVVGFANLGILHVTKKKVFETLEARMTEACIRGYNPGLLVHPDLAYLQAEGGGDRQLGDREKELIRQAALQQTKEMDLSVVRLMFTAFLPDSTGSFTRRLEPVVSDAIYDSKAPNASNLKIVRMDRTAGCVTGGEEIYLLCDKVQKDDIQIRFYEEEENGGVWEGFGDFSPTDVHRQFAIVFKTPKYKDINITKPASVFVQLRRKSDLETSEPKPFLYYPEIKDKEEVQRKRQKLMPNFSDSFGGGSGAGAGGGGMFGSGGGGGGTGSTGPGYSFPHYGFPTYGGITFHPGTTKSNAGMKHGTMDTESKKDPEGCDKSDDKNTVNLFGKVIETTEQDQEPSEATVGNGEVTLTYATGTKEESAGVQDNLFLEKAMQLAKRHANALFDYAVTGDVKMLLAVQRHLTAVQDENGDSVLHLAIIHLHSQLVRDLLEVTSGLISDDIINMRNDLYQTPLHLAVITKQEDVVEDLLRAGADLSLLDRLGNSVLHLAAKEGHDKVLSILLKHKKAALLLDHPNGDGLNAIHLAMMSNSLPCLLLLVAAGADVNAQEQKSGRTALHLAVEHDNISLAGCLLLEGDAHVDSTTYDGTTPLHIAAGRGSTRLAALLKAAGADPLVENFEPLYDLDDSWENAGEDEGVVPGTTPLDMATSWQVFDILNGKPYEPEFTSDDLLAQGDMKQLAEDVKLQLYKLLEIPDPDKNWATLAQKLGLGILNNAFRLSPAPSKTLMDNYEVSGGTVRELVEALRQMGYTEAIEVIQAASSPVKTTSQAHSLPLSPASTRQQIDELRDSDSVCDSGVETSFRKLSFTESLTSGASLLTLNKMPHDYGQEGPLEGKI

Consider `O=C(N[C@H]1CN2CCC1CC2)c1cc2ccoc2cn1`, for which the compound was classed as inactive (with HGF (gene 3082); in [1]; in experiment [2]; in experiment [3]; in experiment [4]; in experiment [5]). For the same compound, the outcome was “inactive” in experiment [6]; “inactive” in experiment [7]; “inactive” in experiment [8]; “inactive” in experiment [9]; “inactive” in [10]; “inactive” in the experiment with MYC, MYC (gene 4609). Besides, the call in [11], in [12], in experiment [13], in experiment [14], in experiment [15] and in experiment [16] was inactive.

As for `CC(C)(c1ccccc1)c1ccc(O)cc1`, the AC50 with HGF (gene 3082) is 83.2 µM (active); in experiment [7] it was 83.6 µM (active); in experiment [12], 84.7 µM (active); in experiment [16], 50 µM (active). In addition, the result in [1], in experiment [2], in experiment [3], in experiment [4], in experiment [6] and in [17] was inactive. Besides, the outcome in [8] is “inactive”; in experiment [9], “inactive”; in [10], “inactive”; with MYC, MYC (gene 4609), “inactive”; in experiment [11], “inactive”; in experiment [13] it was “inactive”. In addition, the compound was called inactive in experiment [14] and in experiment [15].

As for `Cc1cccc(C)c1N`, the compound was called inactive (in the experiment with HGF (gene 3082); in experiment [1]; in experiment [2]; in experiment [3]; in [4]; in experiment [5]). Also, the outcome in [6] was “inactive”; in experiment [7], “inactive”; in experiment [8] it was “inactive”; in experiment [9] it was “inactive”; in experiment [10], “inactive”; in the experiment with MYC, MYC (gene 4609), “inactive”. The outcome in experiment [11], in [12], in experiment [13], in experiment [14], in experiment [15] and in experiment [16] was inactive.

Turning to `Clc1ccc(C(Cl)(Cl)Cl)cc1`, the result (with HGF (gene 3082); in experiment [1]; in experiment [2]; in experiment [3]; in experiment [4]; in experiment [5]) was inactive. The outcome in experiment [6] was “inactive”; in [7], “inactive”; in [8], “inactive”; in experiment [9], “inactive”; in experiment [10] it was “inactive”; in the experiment with MYC, MYC (gene 4609) it was “inactive”. The compound was called inactive in [11], in [12], in experiment [14], in [15] and in experiment [16].

Consider `O=NN(c1ccccc1)c1ccccc1`, for which the result (in the experiment with HGF (gene 3082); in experiment [1]; in [2]; in [3]; in experiment [4]; in experiment [6]) was inactive. Moreover, the outcome in [17] was “inactive”; in experiment [7], “inactive”; in [8], “inactive”; in experiment [9], “inactive”; in experiment [10] it was “inactive”; in the experiment with MYC, MYC (gene 4609), “inactive”. In addition, the compound was classed as inactive in experiment [12], in experiment [14], in [15] and in experiment [16]. In addition, in experiment [11], the AC50 was 80.6 µM (active).

`CCOCCOC(C)=O`: the compound was called inactive (with HGF (gene 3082); in [1]; in experiment [2]; in experiment [3]; in experiment [4]; in [5]). Moreover, the outcome in experiment [6] is “inactive”; in experiment [7], “inactive”; in experiment [8] it was “inactive”; in [9], “inactive”; in experiment [10], “inactive”; in the experiment with MYC, MYC (gene 4609), “inactive”. The result in experiment [11], in experiment [12], in experiment [14], in experiment [15] and in experiment [16] was inactive.

As for `N#Cc1ccc(N(CC(N)=O)CC(F)(F)F)cc1C(F)(F)F`, the compound was classed as inactive (with HGF (gene 3082); in experiment [1]; in experiment [2]; in experiment [3]; in [4]; in experiment [6]). The outcome in [17] was “inactive”; in experiment [7], “inactive”; in experiment [8], “inactive”; in experiment [9], “inactive”; in experiment [10], “inactive”; with MYC, MYC (gene 4609), “inactive”. In addition, the outcome in [11], in experiment [14], in experiment [15] and in experiment [16] was inactive. In experiment [12], the AC50 was 10.5 µM (active).
